Several values for one entry are separate records, joined by “and”; a condition that tells them apart may be missing. Equal entries are not always repeated. Out of some 5,500 compounds screened, about 2,000 (36%) were called active. About 18% were inconclusive and are not listed. Cut-off read from the data, not from the text of the source: active = normalized growth mostly below about 0.91 (no sharp cut-off); inconclusive = no clear call, values can overlap the other calls; inactive = mostly above about 0.92. Some of the results follow.
Assay: chemical genetic growth profiling, strain panel (AID 1159580);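 note: tested at 20 µM; growth read once vehicle control cultures reached saturation at 30 °C; 1 = growth at the plate median or of vehicle wells; lower values mean less growth of the strain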
Conditions: growth OD

Measured: normalized growth

CC(COc1ccccc1)N(CCCl)Cc1ccccc1 (stereo unspecified)
active: S. cerevisiae deletion strains, locus YLR027C, strain aat2, active compounds read low 0.924 | S. cerevisiae deletion strains, locus YNL071W, strain lat1, active compounds read low 0.918
inactive: S. cerevisiae deletion strains, locus YJR075W, strain HOC1, active compounds read low 1.02 | S. cerevisiae deletion strains, locus YKL009W, strain mrt4, active compounds read low 1.04 | S. cerevisiae deletion strains, locus YKL068W, active compounds read low 1.02 | S. cerevisiae deletion strains, locus YKL085W, strain MDH1 (second series), active compounds read low 1.01 | S. cerevisiae deletion strains, locus YKL085W, strain MDH1, active compounds read low 1.01 | S. cerevisiae deletion strains, locus YKL160W, strain elf1, active compounds read low 0.931 | S. cerevisiae deletion strains, locus YKL190W, strain CNB1, active compounds read low 1.01 | S. cerevisiae deletion strains, locus YKR001C, strain vps1, active compounds read low 0.996 | S. cerevisiae deletion strains, locus YKR026C, strain gcn3, active compounds read low 0.985 | S. cerevisiae deletion strains, locus YKR091W, strain srl3, active compounds read low 0.978 | S. cerevisiae deletion strains, locus YLL001W, strain dnm1, active compounds read low 1.03 | S. cerevisiae deletion strains, locus YLL026W, active compounds read low 0.976 | S. cerevisiae deletion strains, locus YLL041C, strain sdh2, active compounds read low 0.979 | S. cerevisiae deletion strains, locus YLR039C, strain RIC1, active compounds read low 0.939 | S. cerevisiae deletion strains, locus YLR058C, strain SHM2, active compounds read low 1.01 | S. cerevisiae deletion strains, locus YLR102C, strain apc9, active compounds read low 1.01 | S. cerevisiae deletion strains, locus YLR113W, strain HOG1, active compounds read low 0.977 | S. cerevisiae deletion strains, locus YLR221C, strain rsa3, active compounds read low 0.995 | S. cerevisiae deletion strains, locus YLR258W, strain gsy2, active compounds read low 0.95 | S. cerevisiae deletion strains, locus YLR262C, strain YPT6 (second series), active compounds read low 0.897 | S. cerevisiae deletion strains, locus YLR262C, strain YPT6, active compounds read low 0.977 | S. cerevisiae deletion strains, locus YLR268W, strain sec22, active compounds read low 1.04 | S. cerevisiae deletion strains, locus YLR320W, strain mms22, active compounds read low 0.985 | S. cerevisiae deletion strains, locus YLR330W, strain CHS5, active compounds read low 1.01 | S. cerevisiae deletion strains, locus YLR342W, strain FKS1 (second series), active compounds read low 0.974 | S. cerevisiae deletion strains, locus YLR342W, strain FKS1, active compounds read low 0.989 | S. cerevisiae deletion strains, locus YLR357W, strain rsc2, active compounds read low 0.969 | S. cerevisiae deletion strains, locus YLR370C, strain arc18, active compounds read low 0.963 | S. cerevisiae deletion strains, locus YLR371W, strain rom2, active compounds read low 1.02 | S. cerevisiae deletion strains, locus YLR384C, strain iki3, active compounds read low 0.999 | S. cerevisiae deletion strains, locus YLR418C, strain cdc73, active compounds read low 0.97 | S. cerevisiae deletion strains, locus YML016C, strain PPZ1, active compounds read low 1 | S. cerevisiae deletion strains, locus YML032C, strain rad52, active compounds read low 1.02 | S. cerevisiae deletion strains, locus YML120C, strain ndi1, active compounds read low 1.01 | S. cerevisiae deletion strains, locus YML124C, strain tub3, active compounds read low 1.01 | S. cerevisiae deletion strains, locus YMR058W, strain fet3, active compounds read low 0.95 | S. cerevisiae deletion strains, locus YMR078C, strain ctf18, active compounds read low 1.02 | S. cerevisiae deletion strains, locus YMR125W, strain sto1, active compounds read low 0.987 | S. cerevisiae deletion strains, locus YMR129W, active compounds read low 0.959 | S. cerevisiae deletion strains, locus YMR205C, strain PFK2, active compounds read low 0.969 | S. cerevisiae deletion strains, locus YMR223W, strain ubp8, active compounds read low 0.99 | S. cerevisiae deletion strains, locus YMR231W, strain pep5, active compounds read low 0.996 | S. cerevisiae deletion strains, locus YMR263W, strain SAP30, active compounds read low 1.01 and 0.995 | S. cerevisiae deletion strains, locus YMR307W, strain GAS1, active compounds read low 1.01 and 1 | S. cerevisiae deletion strains, locus YNL067W, strain RPL9B, active compounds read low 1.03 | S. cerevisiae deletion strains, locus YNL128W, strain TEP1, active compounds read low 1.01 | S. cerevisiae deletion strains, locus YNL153C, strain GIM3, active compounds read low 1.02 | S. cerevisiae deletion strains, locus YNL175C, strain NOP13, active compounds read low 0.996 | S. cerevisiae deletion strains, locus YNL183C, strain NPR1, active compounds read low 0.919 | S. cerevisiae deletion strains, locus YNL197C, strain WHI3, active compounds read low 1.01 | S. cerevisiae deletion strains, locus YNL209W, strain ssb2, active compounds read low 0.953 | S. cerevisiae deletion strains, locus YNL224C, strain SQS1, active compounds read low 0.984 | S. cerevisiae deletion strains, locus YNL233W, strain BNI4, active compounds read low 1.01 | S. cerevisiae deletion strains, locus YNL248C, strain rpa49, active compounds read low 0.894 | S. cerevisiae deletion strains, locus YNL250W, strain rad50, active compounds read low 1 | S. cerevisiae deletion strains, locus YNL271C, strain bni1, active compounds read low 1.01 | S. cerevisiae deletion strains, locus YNL298W, strain CLA4, active compounds read low 1 | S. cerevisiae deletion strains, locus YNL307C, strain MCK1, active compounds read low 1 | S. cerevisiae deletion strains, locus YNL322C, strain KRE1 (second series), active compounds read low 0.923 | S. cerevisiae deletion strains, locus YNL322C, strain KRE1, active compounds read low 1.01 | S. cerevisiae deletion strains, locus YNR049C, strain mso1, active compounds read low 0.975 | S. cerevisiae deletion strains, locus YNR052C, strain pop2, active compounds read low 1.01 | S. cerevisiae deletion strains, locus YOL006C, strain TOP1, active compounds read low 1.07 | S. cerevisiae deletion strains, locus YOL012C, strain htz1 0.857 | S. cerevisiae deletion strains, locus YOL147C, strain pex11, active compounds read low 1.01 | S. cerevisiae deletion strains, locus YOR001W, strain rrp6, active compounds read low 0.996 | S. cerevisiae deletion strains, locus YOR061W, strain CKA2, active compounds read low 1.01 | S. cerevisiae deletion strains, locus YOR069W, strain VPS5, active compounds read low 1.01 | S. cerevisiae deletion strains, locus YOR070C, strain gyp1, active compounds read low 0.979 | S. cerevisiae deletion strains, locus YOR080W, strain dia2, active compounds read low 0.995 | S. cerevisiae deletion strains, locus YOR083W, strain WHI5 (second series), active compounds read low 0.987 | S. cerevisiae deletion strains, locus YOR083W, strain WHI5, active compounds read low 0.9 | S. cerevisiae deletion strains, locus YOR106W, strain vam3, active compounds read low 0.89 | S. cerevisiae deletion strains, locus YOR136W, strain idh2, active compounds read low 1 | S. cerevisiae deletion strains, locus YOR144C, strain elg1, active compounds read low 1.02 | S. cerevisiae deletion strains, locus YOR184W, strain ser1, active compounds read low 0.954 | S. cerevisiae deletion strains, locus YOR231W, strain MKK1, active compounds read low 0.99 | S. cerevisiae deletion strains, locus YOR265W, strain rbl2, active compounds read low 0.997 | S. cerevisiae deletion strains, locus YOR270C, strain vph1, active compounds read low 0.838 | S. cerevisiae deletion strains, locus YOR290C, strain snf2, active compounds read low 0.898 | S. cerevisiae deletion strains, locus YOR316C, strain cot1, active compounds read low 1.02 | S. cerevisiae deletion strains, locus YPL051W, strain arl3, active compounds read low 0.916 | S. cerevisiae deletion strains, locus YPL055C, strain LGE1, active compounds read low 1 | S. cerevisiae deletion strains, locus YPL078C, strain atp4, active compounds read low 0.926 | S. cerevisiae deletion strains, locus YPL106C, strain sse1, active compounds read low 0.949 | S. cerevisiae deletion strains, locus YPL240C, strain hsp82, active compounds read low 0.991 | S. cerevisiae deletion strains, locus YPL241C, strain CIN2, active compounds read low 1 | S. cerevisiae deletion strains, locus YPL256C, strain CLN2, active compounds read low 0.981 | S. cerevisiae deletion strains, locus YPR119W, strain clb2, active compounds read low 1.02 | S. cerevisiae deletion strains, locus YPR141C, strain kar3, active compounds read low 1.01 | S. cerevisiae deletion strains, locus YPR163C, strain tif3, active compounds read low 1.02 | S. cerevisiae deletion strains, locus YPR167C, strain met16, active compounds read low 1.02 | S. cerevisiae deletion strains, strain wtn01, active compounds read low 1.03 | S. cerevisiae strains, strain wild type, active compounds read low 1

Source: PubChem BioAssay AID1159580 (chemical genetic matrix, 2015)
